In all, about 39,000 compounds went through this assay and about 3,300 (8.5%) were called active. For the sample, actives were picked, then their nearest neighbours and some compounds at random.

This experiment deals with HepG2. Nature of the experiment: cytotoxicity call (relative viability < 0.9). As to conditions: 10 µM.
For `C[C@H](CO)N1C[C@H](C)[C@@H](CN(C)S(=O)(=O)c2cn(C)cn2)Oc2ccc(NC(=O)CCC(F)(F)F)cc2C1=O`, the cytotoxicity call is “inactive”.
As to `CC(C)NC(=O)Nc1ccc2c(c1)CC(=O)N([C@H](C)CO)C[C@H](C)[C@H](CN(C)Cc1ccc(-c3ccccc3)cc1)O2`, the cytotoxicity call is “inactive”.
Regarding `Cc1noc(C)c1S(=O)(=O)N(C)C[C@@H]1Oc2ccc(NS(=O)(=O)c3ccccc3)cc2C(=O)N([C@H](C)CO)C[C@@H]1C`, the cytotoxicity call is “inactive”.
Under `CC(C)NC(=O)Nc1ccc2c(c1)C(=O)N([C@H](C)CO)C[C@H](C)[C@@H](CN(C)Cc1ccccc1)OCCCC[C@@H](C)O2` stands “inactive”; under `CC[C@H](C)[C@@H]([C@@H](CC(=O)N1CCC[C@H]1[C@H](OC)[C@@H](C)C(=O)N[C@@H](Cc1ccccc1)c1nccs1)OC)N(C)C(=O)[C@@H](NC(=O)[C@H](C(C)C)N(C)C)C(C)C`, “active”; under `CCC(=O)OCC(=O)C1(OC(=O)CC)C(C)CC2C3CCC4=CC(=O)C=CC4(C)C3(Cl)C(O)CC21C` (stereo not drawn), “inactive”.
For `COc1ccc(S(=O)(=O)Nc2ccc3c(c2)C(=O)N([C@H](C)CO)C[C@@H](C)[C@H](CN(C)Cc2ccc(Oc4ccccc4)cc2)O3)cc1`, the cytotoxicity call is “active”.
As for `C[C@H]1CN([C@@H](C)CO)C(=O)c2cc(C#Cc3ccccc3F)cnc2O[C@@H]1CN(C)C(=O)c1ccc2c(c1)OCO2`, the cytotoxicity call was “inactive”.
With `Cn1cc(N2C[C@]3(COCCN(C(=O)C4(C#N)CC4)C3)OCC2=O)cn1`, the cytotoxicity call was “inactive”.
Under `C[C@H]1CN([C@@H](C)CO)C(=O)c2cccc(NS(C)(=O)=O)c2O[C@H]1CN(C)S(=O)(=O)c1ccc(Cl)cc1` stands “inactive”; under `N#Cc1cnc2c(C(N)=O)cnn2c1N`, “inactive”; under `Cc1noc(C)c1NC(=O)Nc1ccc2c(c1)C(=O)N([C@@H](C)CO)C[C@@H](C)[C@@H](CN(C)C(=O)NC1CCCCC1)OCCCC[C@@H](C)O2`, “inactive”.
In the case of `C[C@H]1CN([C@@H](C)CO)C(=O)c2c(c3ccccc3n2C)-c2ccccc2CO[C@H]1CN(C)Cc1ccccc1`, the cytotoxicity call is “inactive”.
For `C[C@H](CO)N1C[C@H](C)[C@@H](CN(C)CC2CC2)OCCCC[C@H](C)Oc2ccc(NC(=O)Nc3ccc4c(c3)OCO4)cc2C1=O`, the cytotoxicity call was “inactive”.
On to `C[C@@H]1CCCCO[C@H](CN(C)S(=O)(=O)c2ccc(Cl)cc2)[C@H](C)CN([C@@H](C)CO)C(=O)c2cc(NS(=O)(=O)c3ccccc3)ccc2O1`, for which the cytotoxicity call is “inactive”.
The result for `C[C@@H]1CCCCO[C@@H](CN(C)Cc2ccc(C(=O)O)cc2)[C@@H](C)CN([C@@H](C)CO)C(=O)c2cc(NS(=O)(=O)c3ccc(F)cc3)ccc2O1` reads “inactive”; that for `C[C@H]1CN([C@@H](C)CO)C(=O)c2cc(C#Cc3ccccc3F)cnc2O[C@@H]1CN(C)S(=O)(=O)c1ccccc1`, “inactive”.
The result for `NC(=O)c1cc(Cl)ccn1` reads “inactive”.

The values above are taken from the antibiotic and cytotoxicity screens of Wong et al. (2023).
